Results published in PubChem BioAssay AID1159580 (chemical genetic matrix, 2015).
“And” between values parts separate entries of the source, which are not always exact repeats. Equal entries are not always repeated. Out of some 5,500 compounds screened, about 2,000 (36%) were called active. About 18% were inconclusive and are not listed. Rule as the data show it: active = normalized growth mostly below about 0.91 (no sharp cut-off); inconclusive = no clear call, values can overlap the other calls; inactive = mostly above about 0.92. The list shows a part of the results.

Experiment: chemical genetic growth profiling, strain panel (AID 1159580);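 also: tested at 20 µM; growth read once vehicle control cultures reached saturation at 30 °C; 1 = growth at the plate median or of vehicle wells; lower values mean less growth of the strain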
Conditions: S. cerevisiae deletion strains, growth OD

Measured: normalized growth

CCCCC[C@H](CC(=O)NO)C(=O)N[C@H](C(=O)N1CCC[C@H]1CO)C(C)C
inactive: locus YAL013W, strain DEP1, active compounds read low 0.979 | locus YAL021C, strain ccr4, active compounds read low 1.02 | locus YAL026C, strain drs2, active compounds read low 1.01 | locus YAL030W, strain snc1, active compounds read low 1 | locus YBL061C, strain skt5, active compounds read low 1.01 | locus YBR009C, strain hhf1, active compounds read low 1.02 | locus YBR021W, strain FUR4, active compounds read low 1.04 | locus YBR023C, strain chs3, active compounds read low 1.01 | locus YBR171W, strain sec66, active compounds read low 1.02 | locus YBR229C, strain ROT2, active compounds read low 1 | locus YBR231C, strain swc5, active compounds read low 1.02 | locus YBR279W, strain paf1, active compounds read low 1.02 | locus YCL011C, strain gbp2, active compounds read low 1.01 | locus YCL016C, strain dcc1, active compounds read low 1.01 | locus YCL029C, strain bik1, active compounds read low 1.02 | locus YCL061C, strain MRC1, active compounds read low 1.01 | locus YCL069W, strain vba3, active compounds read low 1.01 | locus YCR088W, strain abp1, active compounds read low 1.01 | locus YDL005C, strain med2, active compounds read low 1.02 | locus YDL035C, strain GPR1, active compounds read low 0.989 | locus YDL040C, strain nat1, active compounds read low 1.02 | locus YDL074C, strain BRE1, active compounds read low 1.02 | locus YDL101C, strain DUN1, active compounds read low 1.02 | locus YDL185W, strain tfp1, active compounds read low 1.01 | locus YDL192W, strain arf1, active compounds read low 1.02 | locus YDR001C, strain nth1, active compounds read low 1.01 | locus YDR069C, strain doa4, active compounds read low 1.03 | locus YDR101C, strain arx1, active compounds read low 1.03 | locus YDR137W, strain rgp1, active compounds read low 0.972 | locus YDR150W, strain NUM1, active compounds read low 1.02 | locus YDR159W, strain sac3, active compounds read low 1.03 | locus YDR162C, strain NBP2, active compounds read low 0.988 | locus YDR195W, strain ref2 1 | locus YDR297W, strain sur2, active compounds read low 1.02 | locus YDR318W, strain mcm21, active compounds read low 1.01 | locus YDR334W, strain swr1, active compounds read low 1.01 | locus YDR335W, strain msn5, active compounds read low 1.02 | locus YDR388W, active compounds read low 1.02 | locus YDR392W, strain spt3, active compounds read low 1.04 | locus YDR502C, strain sam2, active compounds read low 1 | locus YEL003W, strain gim4, active compounds read low 1.02 | locus YEL037C, strain rad23, active compounds read low 1 | locus YEL061C, strain CIN8 (second series), active compounds read low 1.01 | locus YEL061C, strain CIN8, active compounds read low 1.01 | locus YER015W, strain faa2, active compounds read low 1.02 | locus YER016W, strain bim1, active compounds read low 1.01 | locus YER110C, active compounds read low 1.03 | locus YER111C, strain swi4, active compounds read low 1.02 | locus YER155C, strain BEM2 (second series), active compounds read low 1.02 | locus YER155C, strain BEM2, active compounds read low 1.01 | locus YER167W, strain BCK2, active compounds read low 0.999 | locus YFR010W, strain ubp6, active compounds read low 1.01 | locus YGL078C, strain dbp3, active compounds read low 1.02 | locus YGL086W, strain mad1, active compounds read low 1.01 | locus YGL167C, strain pmr1, active compounds read low 1.01 | locus YGL173C, strain kem1, active compounds read low 1.03 | locus YGL227W, strain vid30, active compounds read low 1.02 | locus YGL240W, strain doc1, active compounds read low 1.03 | locus YGL248W, strain PDE1, active compounds read low 1.02 | locus YGL253W, strain hxk2, active compounds read low 1.01 | locus YGR078C, strain PAC10, active compounds read low 1.01 | locus YGR135W, strain pre9, active compounds read low 1.01 | locus YGR252W, strain gcn5, active compounds read low 1.02 | locus YHR013C, strain ard1, active compounds read low 1.03 | locus YHR027C, strain rpn1, active compounds read low 1.02 | locus YHR030C, strain SLT2, active compounds read low 1.01 and 0.992 | locus YHR079C, strain IRE1 (second series), active compounds read low 1.03 | locus YHR079C, strain IRE1, active compounds read low 0.973 | locus YHR094C, strain hxt1, active compounds read low 1.01 | locus YHR129C, strain ARP1, active compounds read low 1.02 | locus YHR142W, strain chs7, active compounds read low 1.01 | locus YHR200W, strain rpn10, active compounds read low 1.01 | locus YIL066C, strain RNR3, active compounds read low 0.999 | locus YIL073C, strain SPO22, active compounds read low 1.06 | locus YIL125W, strain kgd1, active compounds read low 1.02 | locus YIR030C, strain dcg1, active compounds read low 1.02 | locus YJL092W, strain hpr5, active compounds read low 1.01 | locus YJL095W, strain BCK1 (second series), active compounds read low 1.02 | locus YJL095W, strain BCK1, active compounds read low 1.02 and 0.977 | locus YJL115W, strain asf1, active compounds read low 1 | locus YJL129C, strain trk1, active compounds read low 1.03 | locus YJL134W, strain LCB3, active compounds read low 1.01 | locus YJL154C, strain vps35, active compounds read low 1 | locus YJL164C, strain tpk1, active compounds read low 1.03 | locus YJL166W, strain qcr8, active compounds read low 1.02 | locus YJL168C, strain set2, active compounds read low 1.01 | locus YJL187C, strain SWE1 (second series), active compounds read low 1.04 | locus YJL187C, strain SWE1, active compounds read low 1.02
